Assay results taken from PubChem BioAssay (Tox21).
Inconclusive results are not listed. Activity calls are given as the source filed them. Calls come from the whole dose curve; as a rule, active = well fitted curve in the direction sought with a large enough effect in the repeat runs; inconclusive = weak or mixed curves; inactive = no such curve, though single readings can be large; an effect the other way counts as inactive or inconclusive.

Columns and labels:
[1] = A CellTox Green Cytotoxicity Assay to monitor cytotoxicity in HEK293 cells - 24 hour (AID 1224875); note: series mostly up to about 77 µM; nearly all actives have a fitted effect of over 45% in size
Outline: (§1)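 Dead-cell fluorescence measured kinetically: asymmetric cyanine dye, HEK293, 600 cells/well, 5 h settle, 23 nL cpd/DMSO, 37 C, reads 0–40 h every 8 h.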

[2] = A CellTox Green Cytotoxicity Assay to monitor cytotoxicity in HepG2 cells - 16 hour (AID 1224876); note: nearly all actives have a fitted effect of over 45% in size
Outline: (§2)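 First, HepG2 cells (600/well) mixed with reagent were plated; second, after 5 h at 37 C they received compounds via pintool; third, fluorescence was measured at 0 h through 40 h at 8 h intervals.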

[3] = qHTS RealTime-Glo MT Cell Viability Assay in HepG2 cells - 32 hour (AID 1224877); note: nearly all actives have a fitted effect of over 55% in size
Outline: (§3)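 HepG2 cells (600/well) were dispensed with RealTime-Glo reagents, incubated 5 h at 37 °C, then treated with compounds in DMSO for up to 40 h. Nonlytic NanoLuc luminescence reflecting viable cells was read at each stated time point.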

[4] = A CellTox Green Cytotoxicity Assay to monitor cytotoxicity in HepG2 cells - 24 hour (AID 1224878); note: nearly all actives have a fitted effect of over 45% in size; note: potency is the fitted concentration of half-maximal effect
Outline: as §2

[5] = A CellTox Green Cytotoxicity Assay to monitor cytotoxicity in HepG2 cells - 40 hour (AID 1224879); note: nearly all actives have a fitted effect of over 40% in size; note: potency is the fitted concentration of half-maximal effect
Outline: as §2

[6] = qHTS RealTime-Glo MT Cell Viability Assay in HEK293 cells - 0 hour (AID 1224880); note: top concentration of the series differs between compounds; nearly all actives have a fitted effect of over 45% in size
Outline: (§4)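 600 HEK293 cells per well, dispensed already mixed with RealTime-Glo MT reagents. Compound dosing came 5 h later. The same wells were read for luminescence at 0, 8, 16, 24, 32 and 40 h of exposure at 37 C.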

[7] = A CellTox Green Cytotoxicity Assay to monitor cytotoxicity in HEK293 cells - 32 hour (AID 1224881); note: nearly all actives have a fitted effect of over 40% in size
Outline: as §1

[8] = A CellTox Green Cytotoxicity Assay to monitor cytotoxicity in HepG2 cells - 0 hour (AID 1224882); note: nearly all actives have a fitted effect of over 35% in size
Outline: as §2

[9] = A CellTox Green Cytotoxicity Assay to monitor cytotoxicity in HepG2 cells - 32 hour (AID 1224883); note: nearly all actives have a fitted effect of over 50% in size; note: potency is the fitted concentration of half-maximal effect
Outline: as §2

[10] = A CellTox Green Cytotoxicity Assay to monitor cytotoxicity in HEK293 cells - 8 hour (AID 1224884); note: nearly all actives have a fitted effect of over 35% in size
Outline: as §1

[11] = qHTS RealTime-Glo MT Cell Viability Assay in HepG2 cells - 16 hour (AID 1224885); note: nearly all actives have a fitted effect of over 50% in size
Outline: as §3

[12] = qHTS RealTime-Glo MT Cell Viability Assay in HEK293 cells - 24 hour (AID 1224886); note: nearly all actives have a fitted effect of over 50% in size; note: potency is the fitted concentration of half-maximal effect
Outline: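 HEK293 cells seeded with NanoLuc/prosubstrate reagent, rested 5 h at 37 C, then dosed and kept at 37 C up to 40 h. Nonlytic real-time luminescence from viable cells read at 0, 8, 16, 24, 32 and 40 h.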

[13] = qHTS RealTime-Glo MT Cell Viability Assay in HEK293 cells - 8 hour (AID 1224887); note: nearly all actives have a fitted effect of over 50% in size; note: potency is the fitted concentration of half-maximal effect
Outline: as §4

[14] = A CellTox Green Cytotoxicity Assay to monitor cytotoxicity in HEK293 cells - 16 hour (AID 1224888); note: nearly all actives have a fitted effect of over 35% in size
Outline: as §1

[15] = qHTS RealTime-Glo MT Cell Viability Assay in HepG2 cells - 0 hour (AID 1224889); note: nearly all actives have a fitted effect of over 50% in size
Outline: as §3

[16] = A CellTox Green Cytotoxicity Assay to monitor cytotoxicity in HepG2 cells - 8 hour (AID 1224890); note: nearly all actives have a fitted effect of over 45% in size
Outline: as §2

[17] = qHTS assay to identify small molecule antagonists of the estrogen receptor alpha (ER-alpha) signaling pathway using the BG1 cell line in the presence of 0.1 nM 17-beta-estradiol - cell viability counter screen (AID 1259241); note: nearly all actives have a fitted effect of over 40% in size
Outline: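 Measures cytotoxicity alongside the ER-alpha antagonist readout: VM7Luc4E2 cells, charcoal-stripped serum, 0.1 nM 17beta-estradiol final, 22 hr compound incubation at 37C, CellTiter-Fluor fluorescence.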

[18] = qHTS assay to identify small molecule antagonists of the androgen receptor (AR) signaling pathway using the MDA cell line in the presence of 0.5 nM R1881 - cell viability counter screen (AID 1259242); note: nearly all actives have a fitted effect of over 45% in size
Outline: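 qHTS format. MDA-kb2 (MMTV-luc, AR/GR responsive) + cpd + 0.5 nM R1881 final, 16 hr 37C/0% CO2 → CellTiter-Fluor 30 min → fluorescence intensity.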

[19] = qHTS RealTime-Glo MT Cell Viability Assay in HEK293 cells - 40 hour (AID 1224874); details: RealTime-Glo luminescence; max response: hits give low values
Outline: as §4

[20] = biological target: Androgen receptor (Homo sapiens) (UniProt P10275); assay: qHTS assay to identify small molecule antagonists of the androgen receptor (AR) signaling pathway using the MDA cell line in the presence of 0.5 nM R1881 (AID 1259243); note: nearly all actives have a fitted effect of over 50% in size
Outline: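 Antagonist mode quantitative HTS in MDA-kb2 MMTV-luciferase cells, agonist R1881 at 0.5 nM final, 16 hr exposure at 37C and 0% CO2, luminescent detection.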

Measured: Potency

Sequence of Androgen receptor (Homo sapiens) (P10275 whole entry, looked up): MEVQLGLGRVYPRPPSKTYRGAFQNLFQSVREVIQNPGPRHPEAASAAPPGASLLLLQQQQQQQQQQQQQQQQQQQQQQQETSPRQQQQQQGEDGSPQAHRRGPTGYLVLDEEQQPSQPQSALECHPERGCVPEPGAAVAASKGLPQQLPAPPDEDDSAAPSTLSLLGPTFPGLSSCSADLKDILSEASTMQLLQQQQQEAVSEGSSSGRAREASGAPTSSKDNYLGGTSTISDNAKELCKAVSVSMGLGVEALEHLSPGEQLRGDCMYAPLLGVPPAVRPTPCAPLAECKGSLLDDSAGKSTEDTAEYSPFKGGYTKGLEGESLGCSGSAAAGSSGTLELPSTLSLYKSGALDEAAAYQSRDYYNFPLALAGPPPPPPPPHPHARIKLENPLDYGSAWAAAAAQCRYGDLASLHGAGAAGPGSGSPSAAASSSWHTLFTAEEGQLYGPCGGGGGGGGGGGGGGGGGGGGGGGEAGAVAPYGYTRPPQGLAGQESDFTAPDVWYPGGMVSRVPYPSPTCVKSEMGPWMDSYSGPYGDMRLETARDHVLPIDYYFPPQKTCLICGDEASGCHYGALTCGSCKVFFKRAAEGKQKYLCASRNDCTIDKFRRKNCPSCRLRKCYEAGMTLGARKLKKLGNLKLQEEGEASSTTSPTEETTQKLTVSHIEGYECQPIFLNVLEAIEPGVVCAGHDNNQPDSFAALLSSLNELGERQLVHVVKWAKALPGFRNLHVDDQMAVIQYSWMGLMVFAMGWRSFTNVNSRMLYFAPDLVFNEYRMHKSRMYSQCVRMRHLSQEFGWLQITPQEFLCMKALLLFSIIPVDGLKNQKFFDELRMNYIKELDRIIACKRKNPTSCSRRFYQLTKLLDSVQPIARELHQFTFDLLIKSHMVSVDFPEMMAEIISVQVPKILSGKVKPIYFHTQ

SC1CCCC1
not listed: [19] | [20]
inactive: all other assays above

CCOC(=S)SSC(=S)OCC
not listed: [17] | [19] | [20]
inactive: all other assays above

Oc1ccc(Cc2ccccc2)cc1
active: [19] 40.4 µM | [12] 36 µM | [13] 22.7 µM
not listed: [1] | [4] | [5] | [7] | [9] | [14] | [20]
inactive: all other assays above

CCCCOC(=O)/C=C\C(=O)OCCCC
not listed: [19] | [20]
inactive: all other assays above

Cc1ccc(O)c([C@H](CCN(C(C)C)C(C)C)c2ccccc2)c1
active: [4] 21.3 µM | [5] 23.9 µM | [9] 21.3 µM
not listed: [18] | [19] | [20]
inactive: all other assays above

Cc1ncsc1CCO
not listed: [19] | [20]
inactive: all other assays above

Nc1nc(CC(=O)O)cs1
not listed: [12] | [19] | [20]
inactive: all other assays above

CCCOc1ccc2nc(NC(=O)OC)[nH]c2c1
active: [5] 0.477 µM
not listed: [12] | [19]
inactive: all other assays above

CCCC(C)C
not listed: [12] | [19] | [20]
inactive: all other assays above

CC(=O)CC(=O)c1ccccc1
not listed: [12] | [19] | [20]
inactive: all other assays above

N=C(N=C(N)N)N1CCOCC1
not listed: [19] | [20]
inactive: all other assays above

C[C@H](CCC(=O)O)[C@H]1CC[C@H]2[C@@H]3[C@H](O)C[C@@H]4C[C@H](O)CC[C@]4(C)[C@H]3CC[C@]12C
not listed: [12] | [17] | [19] | [20]
inactive: all other assays above

C=Cc1c(C)c2cc3[nH]c(cc4nc(cc5nc(cc1[nH]2)C(C)=C5CCC(=O)O)C(CCC(=O)O)=C4C)c(C)c3C=C
not listed: [17] | [18] | [19] | [20]
inactive: all other assays above

CC1=CCC(C(C)C)C=C1 (stereo unspecified)
not listed: [19] | [20]
inactive: all other assays above

Cc1ccc(C(C)c2ccc(C)c(C)c2)cc1C
not listed: [19] | [20]
inactive: all other assays above
